Screening results from PubChem BioAssay.
An excerpt weighted towards active compounds, which were near 2.4% of everything screened.
M1 ag = human M1 muscarinic receptor agonism | P11229 | CHO-K1 hM1, Fluo-8 calcium fluorescence, agonist mode; 0% DMSO, 100% acetylcholine EC100 | AID 588814 | 0.33% of 360,000 active | activation, % at 3 µM;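 active means activation above the run's mean compound activation plus 3 SD, cut at about 16% in these data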;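 further: peak over basal fluorescence ratio within a 140 s kinetic read after compound addition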
Target sequence (P11229 whole entry, looked up): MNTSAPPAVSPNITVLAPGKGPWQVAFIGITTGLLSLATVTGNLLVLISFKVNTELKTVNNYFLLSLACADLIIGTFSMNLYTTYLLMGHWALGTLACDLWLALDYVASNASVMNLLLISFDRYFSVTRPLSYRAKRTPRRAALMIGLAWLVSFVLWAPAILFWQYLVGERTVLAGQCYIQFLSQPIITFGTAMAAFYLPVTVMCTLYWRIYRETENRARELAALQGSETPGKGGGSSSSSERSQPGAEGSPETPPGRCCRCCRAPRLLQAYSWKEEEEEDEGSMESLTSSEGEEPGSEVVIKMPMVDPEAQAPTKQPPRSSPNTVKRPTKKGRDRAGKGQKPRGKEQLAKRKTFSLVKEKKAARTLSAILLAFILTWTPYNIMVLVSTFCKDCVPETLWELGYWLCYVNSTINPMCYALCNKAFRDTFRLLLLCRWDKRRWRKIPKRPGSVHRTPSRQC
CHO-K1 Ca ag = M1 agonist counterscreen hit in parental CHO-K1 cells | 0.48% of 360,000 active | activation, % at 3 µM | Fluo-8 calcium fluorescence; scaled to maximal ATP response, vehicle zero; in the data active means activation above about 15%;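 further: untransfected CHO-K1 host cells lacking M1 receptor as counterscreen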
CHRM1 PAM = human CHRM1 positive allosteric modulation; CHO-K1 hM1, Fluo-8 calcium fluorescence, ACh EC20; 0% = ACh EC20, 100% = maximal ACh; activation, % at 3 µM; 0.088% of 360,000 active; P11229; AID 588819; in the data active means activation above about 19%, passing the limit was not always enough
CHO-K1 Ca antag = M1 antagonist counterscreen hit in parental CHO-K1 cells. 0.6% of 360,000 active. inhibition, % at 3 µM. ATP-induced calcium, Fluo-8 fluorescence;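 active means inhibition above a per-plate cutoff, the plate's mean sample inhibition plus 3 SD, cut at about 24% in these data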;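 further: 0% = DMSO plus EC80 ATP and 100% = DMSO alone without ATP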
M1 antag = human CHRM1 antagonism. 1.3% of 360,000 active. CHO-K1 hM1, Fluo-8 calcium fluorescence, ACh EC80 antagonist. P11229. inhibition, % at 3 µM. AID 588852;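 active means percent inhibition above its own plate's cutoff, namely the mean of that plate's compound wells plus 3 SD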;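 further: peak over basal fluorescence ratio during 140 s after agonist addition; 0% = ACh EC80 plus DMSO and 100% = DMSO alone without agonist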
M1 PAM parental = counter-screen for M1 PAMs: effect in parental CHO-K1 cells; ATP EC20, Fluo-8 calcium fluorescence; 0% at ATP EC20, 100% at ATP max; activation, % at 3 µM; 0.02% of 360,000 active;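 active means activation above the run cutoff, the mean activation of all test compounds plus 3 SD, cut at about 40% in these data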;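 further: peak over basal fluorescence ratio in a 140 s read after ATP addition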
Numbers without * were called inactive; · = not tested or not shown.

SMILES	M1 ag	CHO-K1 Ca ag	CHRM1 PAM	CHO-K1 Ca antag	M1 antag	M1 PAM parental
COc1ccccc1NS(=O)(=O)c1cc(C(=O)N2CCCC2)ccc1F	0	2	6	-13	-10	2
CC(C)(C)C1CCNC(=O)CC1 (centres undefined)	-1	1	4	1	-10	9
CCOC(=O)C1CCN(C(=O)Cn2c(=O)c3cccn3c3cccnc32)CC1	0	3	8	-17	-9	15
CCOC(=O)c1[nH]c(C)c(C(=O)N2CCN(C(=O)OCC)CC2)c1CC	0	0	1	26*	4	-12
CC(C)(C)N(CC#CCC(O)(c1ccccc1)c1ccccc1)CCO	-8	1	-14	-11	13	16
C=C1SC(Nc2c(C)cccc2C)=NC12CCCCC2	-8	1	-25	3	66*	-5
COc1ccc(Cc2c(C(C)(C)C)nc3cc(C)c(Br)c(C)n23)c(C)c1	·	0	·	-12	·	21
O=C(NCc1ccccc1Cl)c1[nH]c(C(F)(F)F)nc1-c1ccccc1	7	7	-1	-5	-30	-5
C[C@H](CO)N1C[C@H](C)[C@@H](CN(C)S(=O)(=O)c2ccc(F)cc2)Oc2ccc(NC(=O)C3CCCCC3)cc2C1=O	-10	0	2	-17	-7	11
COc1cc(/C=N/n2nnnc2N)ccc1OCC(N)=O	0	0	-1	14	6	12
CCCCNC(=O)N1CCN(c2ccnc3cc(Cl)ccc23)CC1	-4	16*	-18	4	20	7
COc1ccc(/C=N/NC(=O)c2ccc(CN3c4cccc5cccc(c45)S3(=O)=O)cc2)cc1	16*	2	-7	-6	-10	20
COc1cccc(CNC(=O)c2ccccc2NC(=O)C2=C(C)OCCS2)c1OC	1	6	0	-3	10	4
Clc1ccc(CCNc2ncnc3nc[nH]c23)cc1	6	13	-21	30*	30*	-3
CCN1C(=O)c2ccccc2S(=O)(=O)c2ccc(C(=O)NC(C)C)cc21	-9	0	2	-10	-1	5
CC(CCC(=O)O)C1CC[C@H]2C3CCC4CC(=O)CCC4(C)[C@H]3CC(=O)C12C (some centres undefined)	-1	0	11	0	0	-1
Cc1nn(CC(=O)NCc2cccnc2)c(C)c1[N+](=O)[O-]	-2	0	18	11	-12	-17
CSCCC(C(=O)Nc1c(C)cccc1C)N(C)CCc1ccccc1 (centres undefined)	-2	1	6	4	-7	14
CC1CCN(Cc2ccc(NC(=O)C3CCN(c4nnc(-n5cccc5)s4)CC3)cc2)CC1	-14	0	-35	-6	97*	6
Cc1cc(NC(=O)CS(=O)(=O)c2cn(Cc3cccc(Br)c3)c3ccccc23)no1	30*	2	14	-4	-5	4
CCN(CC)S(=O)(=O)c1ccc(O)c(NC(=O)c2cc(-c3cc(OC)c(OC)c(OC)c3)nc3ccccc23)c1	-2	2	-16	-6	29*	-3
CCN(CC)CC(O)c1ccc2ccc3ccc(O)cc3c2c1 (centres undefined)	-2	1	3	-2	-9	5
O=[N+]([O-])CC(c1ccccc1)c1c[nH]c2ccccc12 (centres undefined)	-2	0	13	-7	-15	7
CCOc1ncccc1C(=O)N(CC)CC(=O)NCc1ccc(Cl)cc1	-3	1	-2	-10	1	7
Cc1ccc(NS(=O)(=O)c2ccc(C(=O)N3CC(C)CC(C)C3)cc2)cc1 (centres undefined)	60*	53*	-17	36*	53*	-6
SMILES	M1 ag	CHO-K1 Ca ag	CHRM1 PAM	CHO-K1 Ca antag	M1 antag	M1 PAM parental
C/C(=N\OCc1ccc(C#N)cc1)c1ccc(S(=O)(=O)N(C)C)cc1	-3	15*	-18	9	28	-7
O=C(/C=C/c1cccc(Cl)c1)NCc1ccccc1	-6	-1	-10	-10	41*	6
Cc1cc(OCC(=O)Nc2ccc3oc(-c4ccncc4)nc3c2)ccc1Cl	-1	0	8	-5	-6	13
CCOC(=O)C1=CCN(S(=O)(=O)c2ccc(F)cc2)C1c1cccc(F)c1 (centres undefined)	-4	2	0	27*	7	-7
CCOC(=O)Cn1cc(Cn2c3ccccc3c(=O)n2C(C)C)nn1	-2	0	1	-7	-26	5
COc1cc(C2NC(=S)NC(c3ccccc3)=C2C(C)=O)cc(Cl)c1OCC(=O)O (centres undefined)	-4	2	5	-10	-3	29
CCCCC(=O)Nc1ccc(C(=O)Nc2nc(CC(=O)OCC)cs2)cc1	2	21*	0	2	7	17
CCn1c(NCc2ccccn2)nc2ccccc21	-2	0	5	24*	1	-8
CCCN(CC(=O)Nc1ccccc1C)C(=O)CCCc1c[nH]c2ccccc12	1	2	2	6	-2	11
Cc1ccc(NC(=S)Nc2ccc(Br)cc2)cc1	3	2	1	35*	7	-5
c1ccc(N2CC[N+]3(CCCC3)CC2)nc1	-9	0	-22	-8	54*	11
Cc1cc(NC(=O)C(C)SCC(=O)N(C)Cc2c(F)cccc2Cl)no1 (centres undefined)	-4	0	-1	-1	3	-16
CCOc1ccc(-c2n[nH]c(C)c2Oc2ccc(OC)cc2)c(O)c1	-4	0	-6	24*	8	-7
CC(C)(C)Cc1c(-c2ccc(Cl)cc2)nc2ccc(Cl)cn12	-9	1	-23	-16	28*	19
CC(O)(C#CCN1CCCCC1)c1ccccc1 (centres undefined)	-8	0	-19	-2	30	-1
COc1ccc(N2C(=O)CC(N3CCN(S(=O)(=O)c4c(C)cc(C)cc4C)CC3)C2=O)cc1 (centres undefined)	-3	2	4	-14	-3	17
CCCCNc1c(-c2ccc(OC)c(SC(C)CC)c2)nc2ccc(C)cn12 (centres undefined)	-6	3	-22	-2	37*	-17
Cc1nc(Cl)sc1C(=O)Nc1ccc(F)cc1	-4	1	8	-9	-15	12
S=C(NCc1ccccc1)NCc1cccc(Cl)c1	-2	3	-3	60*	-7	10
Cc1cc(C(=O)NC2CCCc3c2cnn3-c2ccc(C(C)(C)C)cc2)nn1C (centres undefined)	2	12	-7	25*	33*	-10
COc1ccccc1C(=O)N1CCN(Cc2cn[nH]c2-c2ccc(F)cc2F)CC1	-5	1	3	-12	-1	27
